A selection: hits, their analogues and other compounds. The true share with any hit is near 5.4%.
FMDV antiviral – antivirals against foot and mouth disease virus; FMDV antiviral cell-based qHTS; Potency, µM (titrated, usually from 57.9 µM), for the others: at the top dose activity change, negative = inhibition, usual class: inhibitors; actives 1.2% (n = 410,000); calls by dose curve; tested in HEK293T cells; note: read-out not given here; nearly all actives have a fitted effect of over 45% in size
Vaccinia Venus – inhibitors of vaccinia virus (Venus reporter) | Potency, µM (doses to about 36.5 µM), inactives show at the top dose activity change, negative = inhibition, hits mostly inhibitors | Vaccinia virus Venus reporter expression, fluorescence | actives 0.46% (n = 330,000); calls by dose curve; tested in A549 cells; note: nearly all actives have a fitted effect of over 30% in size
Sm TGR block – inhibitors of Schistosoma mansoni thioredoxin glutathione reductase | Q962Y6 | purified TGR, DTNB reduction, TNB absorbance 405 nm | Potency, µM (series often up to 114 µM), for inactives: at the top dose activity change, negative = inhibition, actives largely listed as inhibitors | actives 3% (n = 360,000); active = well fitted inhibition curve with a large enough effect; inconclusive = small, poorly fitted or top-dose-only effect; inactive = no such curve, though single readings can be large or run the other way; note: nearly all actives have a fitted effect of over 60% in size
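TGR 20 nM + NADPH 100 uM (dispensed conc.), cpd preinc 15 min RT; start with NADPH (500 uM addition) then DTNB (15 mM addition). Kinetic TNB absorbance, 405 nm filter. Four-parameter Hill fit across titration.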
VACV mCherry inh – vaccinia inhibition (mCherry reporter); Vaccinia virus mCherry reporter infection, fluorescence; actives 0.63% (n = 310,000); Potency, µM (doses to about 36.5 µM), for the others: at the highest dose activity change, negative = inhibition, usual class: inhibitors; calls by dose curve; tested in A549 cells; note: nearly all actives have a fitted effect of over 35% in size
MARV entry inh – blocks Marburg virus binding to or entry into cells; Marburg virus pseudotyped entry inhibition, cell reporter; Potency, µM (doses to about 37.8 µM), without a hit: at the highest dose activity change, negative = inhibition, actives largely listed as inhibitors; actives 1.8% (n = 300,000); AID 540276; calls by dose curve; tested in HEK293 cells
LASV entry inh – Lassa virus entry inhibition; AID 540256; Potency, µM (series often up to 37.9 µM), without a hit: at the top dose activity change, negative = inhibition, hits mostly inhibitors; actives 1.2% (n = 300,000); Lassa virus pseudotype entry inhibition, cell reporter; calls by dose curve; tested in HEK293 cells; note: nearly all actives have a fitted effect of over 50% in size
* = called active by the depositor; i = inactive; ? = inconclusive; · = no result shown; ! = a repeat was not active; [ ] = dose if it differs, or a comment. % is set by controls: 0 for no effect and ±100 for the full control effect; potency is the fitted concentration of half-maximal effect.

SMILES	FMDV antiviral	Vaccinia Venus	Sm TGR block	VACV mCherry inh	MARV entry inh	LASV entry inh
COCCOc1cc(NC(=O)CS(=O)CC(=O)N(C)C)c(Cl)cc1Cl (stereo not drawn)	27.3%	-2.2%	4.6%	-4.6%	15.0%[46.1 µM]	7.1%[46.1 µM]
CN(C)c1ccc(NC(=O)CSc2nnc(-c3ccco3)c(-c3ccco3)n2)cc1	0.1%	-16.6%	35.5µM*	-16.4%	-19.4%[46.1 µM]	?
CC(=O)N(/N=C1\Sc2ccccc2C1=O)c1ccc(C)cc1C	?	0.0%	2.8%	-8.5%	?	10µM*
COc1cc(Cl)c(C)cc1NC(=O)c1cnc(N2CCOCC2)c2ccccc12	-17.5%	-23.5%	-1.8%	-13.7%	·	?
CC(=O)OC(C)(C)/C=C/C(=O)C(C)(O)C1[C@H](O)C[C@@]2(C)C3CC=C4C(CC[C@@H](O)C4(C)C)[C@]3(CO)C(=O)C[C@]12C (stereo partly drawn)	17.8µM*	35.5µM*	-24.6%	7.08µM*	0.251µM*	?
COC(=O)C/C=C/[C@@H](C)[C@@H](/C=N/OC[C@@H](O)COCc1ccco1)OC	·	·	·	·	-14.0%[14.2 µM]	·
CCOC(=O)N1CCC(NC(=O)c2ccc3c(c2)N(Cc2ccc(F)cc2)C(=O)c2ccccc2S3=O)CC1 (stereo not drawn)	-19.9%	-11.0%	-10.6%	-10.8%	-27.1%[46.1 µM]	-29.6%[46.1 µM]
O=C(Cn1c(=O)nc(-c2ccccc2)c2cc(Cl)ccc21)NCc1ccccc1	14.1µM*	?	3.9%	?	·	-8.6%[46.1 µM]
O=C(Nc1ccc(N2CCN(C(=O)c3ccco3)CC2)cc1)c1ccc(Br)cc1	-7.3%	·	-0.3%	·	·	·
COc1ccc2[nH]cc(CCCN3C(=O)c4ccccc4C3=O)c2c1	-19.3%	-5.8%	-20.0%	-7.6%	?	11.2µM*
COCCn1c(C)cc(O)c(C(c2ccc(C)cc2)N2CCCCC2)c1=O (stereo not drawn)	-29.7%	-8.4%	8.91µM*	-13.4%	·	-20.6%[46.1 µM]
O=C(COc1ccccc1)Nc1cccc(-c2nnc(-c3ccccc3)o2)c1	-7.8%	-7.4%	-0.8%	-23.0%	18.8%[46.1 µM]	-21.9%
CC(=O)c1nn(-c2cccc(Br)c2)cc1C(=O)c1ccco1	-1.2%	·	1.9%	·	2.4%	-2.3%
Cc1ccc(C)c(OCC(=O)NCC2COc3ccccc3O2)c1 (stereo not drawn)	-17.0%	·	9.4%	·	·	·
COc1cccc(/C=N/Nc2ccc([N+](=O)[O-])cc2)c1O	18.9%	-30.0%	4.3%	?	?	10.3%
CCCCc1c(-c2ccc(OC)cc2)ncn1CCc1ccccc1OC	22.4µM*	?	·	?	·	·
CCOc1ccc(C2c3[nH]c4ccccc4c3CCN2C(=O)CCc2ccccc2)cc1 (stereo not drawn)	2.3%	14.4%	3.6%	i	·	?
COC1=C/C(=C/c2c(N)n3c(nc2=O)sc2cc(S(C)(=O)=O)ccc23)C=CC1=O	8.8%	·	-5.4%	·	·	·
COc1ccc(Cn2c(-c3ccc(C)cc3)c[n+]3ccccc23)cc1	?	-6.8%	-6.4%	i	?	6.31µM*
C=C(C)COc1ccc(-c2[nH]ncc2Oc2ccccc2OC)c(O)c1	·	?	0.0%	?	-16.6%	?
CCCCc1c(Cc2ccccc2)ncn1CCc1ccccc1OC	?	-28.8%	·	-18.7%	·	·
COc1ccc(S(=O)(=O)N(CC(=O)NCc2ccccc2)c2ccc(C)cc2)cc1OC	17.8µM*	11.2%	4.9%	-6.3%	·	26.4%[46.1 µM]
O=C(/C=C/c1cccs1)c1cc(F)ccc1OC(=O)N1CCOCC1	22.4µM*	-8.0%	·	i	-12.6%	-2.9%
CN(CC(=O)Nc1cc([N+](=O)[O-])ccc1Cl)Cc1ccc(Br)cc1	-0.5%	-11.7%	-4.5%	i	-20.5%	7.9%
CCN(CC)S(=O)(=O)c1ccc(N2CCOCC2)c(NC(=O)c2cccc3ccccc23)c1	0.0%	-15.2%	7.6%	-15.0%	-28.9%	?
SMILES	FMDV antiviral	Vaccinia Venus	Sm TGR block	VACV mCherry inh	MARV entry inh	LASV entry inh
Cc1cc(O)c(C(C)C)cc1N=Cc1ccccc1O	-13.4%	·	3.98µM*	·	·	·
Cc1ccc(-c2ccccc2NC(=O)CCl)o1	0.0%	2.3%	31.6µM*	·	?	-22.0%
O=C(CCSc1ccc(Br)cc1)c1ccc(O)cc1	25.0%	?	2.51µM*	-22.5%	·	·
O=C(CN1C(=O)c2ccccc2S1(=O)=O)c1ccc(F)cc1	-67.6%	·	-8.4%	·	·	·
CCN(CC)S(=O)(=O)c1ccc(N2CCOCC2)c(NS(=O)(=O)c2cc(C(C)(C)C)ccc2C)c1	-8.4%	?	4.2%	-8.5%	?	8.91µM*
COc1ccc(/C=C/C(=O)c2c(C)cc(C)[nH]c2=O)c2ccccc12	-25.0%	?	-9.3%	8.91µM*	?	?
COc1ccccc1NC(=O)CSc1nnc2c(n1)[nH]c1ccccc12	?	-1.2%	0.1%	-7.1%	7.6%[46.1 µM]	11.2µM*
Cc1cc(C)nc(-n2ncc3c2CC(c2ccccc2)CC3=O)n1 (stereo not drawn)	-25.0%	4.0%	6.5%	-4.3%	-3.6%[46.1 µM]	?
COCC1CCN(C(=O)c2ccc3oc(CCCc4ccccc4)nc3c2)C1 (stereo not drawn)	20.3%	?	4.1%	-20.9%	-16.1%	4.9%
Cc1ccccc1-c1nc(CN2CCC(C(=O)NC(C)C)CC2)c(C)o1	-12.8%	-0.1%	1.4%	-10.8%	8.3%[46.1 µM]	6.8%[46.1 µM]
Cc1c(Cl)cccc1NC(=O)Cn1c(=O)n(Cc2ccco2)c(=O)c2sc3ccccc3c21	-3.0%	?	-26.0%	?	22.5%[46.1 µM]	6.9%[46.1 µM]
CCOC(=O)c1ccccc1NC(=O)N(C)CCc1c(C)nn(CC)c1C	0.0%	-7.3%	2.7%	-8.9%	·	11.9%[46.1 µM]
Cc1nc2ccccc2c(=O)n1/N=C/c1ccccc1O	-3.9%	2.4%	3.4%	-18.3%	?	?
CNC(=O)Oc1ccc2c(c1)[C@]1(C)CCN(C)[C@@H]1N2C	0.0%	-3.2%	0.0%	i	0.282µM*!	-7.4%
COc1ccc2[nH]c(C)c(C(=O)CN3CC(C)OC(C)C3)c2c1 (stereo not drawn)	-21.4%	-10.1%	-9.9%	-22.6%	-1.3%	4.8%
CNC(=S)Nc1ccc2nc(C)c(C)nc2c1	4.5%	·	31.6µM*	·	9.9%	7.5%
CCOC(=O)c1ccc(NC(=O)CC(C)n2nc(C)cc2C)cc1 (stereo not drawn)	-14.0%	-5.4%	5.4%	-12.2%	·	20.3%[46.1 µM]
COCCNC(=O)C(=O)NCC(c1cccnc1)N1CCN(c2ccccc2)CC1 (stereo not drawn)	-21.4%	-7.5%	?	-6.5%	·	-19.1%[46.1 µM]
Cc1ccc(NC(=O)Cn2ncc(Cl)c(Cl)c2=O)cc1S(=O)(=O)N1CCCCC1	28.2µM*	·	8.91µM*	·	·	·
CC(C)c1ccc(N2C(=O)CC(Sc3ncn[nH]3)C2=O)cc1 (stereo not drawn)	-29.3%	-0.8%	0.562µM*	-7.1%	-22.8%	1.7%
COC(=O)CC=C1c2ccc(F)cc2[C@@H](OC)[C@@H]1C	·	·	·	·	-11.0%[14.2 µM]	?
